Screening results (PubChem BioAssay)
SNCA expr inh = inhibitors of alpha-synuclein (SNCA) gene expression. HEK-293 SNCA-luciferase knock-in, luminescence, 24 h. Potency, µM (doses to about 57.2 µM), for inactives: at the highest dose activity change, negative = inhibition, usual class: inhibitors. 0.17% of 140,000 active. AID 1671194;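 also: plate controls were DMSO cells for no effect and cell-free wells for full effect; nearly all actives have a fitted effect of over 45% in size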
FLuc inh = blocks purified firefly luciferase enzyme activity. Potency, µM (series often up to 115 µM), actives largely listed as inhibitors. P08659. 2.5% of 76,000 active. purified P. pyralis luciferase, luminescence, biochemical; also: nearly all actives have a fitted effect of over 65% in size
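FLuc 10nM, D-luciferin 10uM, ATP 10uM, Mg acetate 10mM, Tris acetate pH 7.5, Tween/BSA; cpd qHTS; enzyme added last; CCD luminescence.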
NIH3T3 tox = NIH 3T3 cell cytotoxicity. NIH 3T3 viability, CellTiter-Glo ATP luminescence, 48-72 h. Potency, µM (top dose mostly 96.7 µM), for inactives: top-dose activity change, negative = cytotoxicity, hits mostly inhibitors. 4.3% of 94,000 active; also: nearly all actives have a fitted effect of over 55% in size
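ATP-dependent luminescence (CellTiter-Glo) served as the viability signal for NIH 3T3 cells treated with compound for 48 or 72 hr at 37 °C.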
NPR1 antag = blocks ANP-stimulated signaling of human Npr1 receptor. HEK293 hNpr1 GloSensor cGMP, ANP-stimulated luminescence. Potency, µM (series often up to 46.3 µM), for the others: at the top dose activity change, negative = inhibition, usual class: inhibitors. 1.6% of 76,000 active; calls by dose curve; also: nearly all actives have a fitted effect of over 60% in size
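Compound pre-incubated 30 min at room temperature on GloSensor-loaded HEK293 cells stably carrying hNpr1 and the pGS-40F cGMP biosensor. Stimulation uses hNppA at 0.1 nM final; luminescence is taken at baseline and 20 min post-agonist.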
HEK293 viab = counter-screen for SNCA expression inhibitors: cell viability; HEK-293-SNCA-luc viability, GF-AFC fluorescence, 24 h; 0.12% of 150,000 active; Potency, µM (highest dose often 57.1 µM), for inactives: at the highest dose activity change, negative = cytotoxicity, actives largely listed as cytotoxic;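 also: 0% = DMSO-treated cells and -100% = medium-only wells without cells; nearly all actives have a fitted effect of over 30% in size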
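Cytotoxicity counterscreen: after 24 h compound treatment of genome-edited SNCA-luciferase HEK-293 cells, live-cell protease substrate GF-AFC read by fluorescence after 30 min; activity scaled between DMSO (0%) and medium-only (-100%), curves Hill-fitted.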
HEK cytotox = HEK 293 cell cytotoxicity; HEK 293 viability, ATP luminescence (CellTiter-Glo), 48-72 h; Potency, µM (titrated, usually from 115 µM), for the others: at the highest dose activity change, negative = cytotoxicity, usual class: inhibitors; 6.6% of 94,000 active; AID 1345083; also: nearly all actives have a fitted effect of over 60% in size
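CellTiter-Glo luminescence (cellular ATP) was read after 48 or 72 hr of compound exposure at 37 degree Celsius. Cells were HEK 293 plated at 250 cells/well.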
* hit, by the source's call; i = inactive; ? = inconclusive; / = no result given; [ ] = dose if it differs, or a comment. Compounds with a hit are over-represented: about 7.2% of the library has one in this group of screens. Unless noted, calls follow the shape of the dose curve; as a rule, active = well fitted curve in the direction sought with a large enough effect; inconclusive = small, poorly fitted or top-dose-only effect, or another doubt; inactive = no such curve, though single readings can be large; an effect the other way counts as inactive or inconclusive. Unless noted, % is scaled to controls: 0 for no effect and ±100 for the full control effect; potency is read from the fitted curve at half-maximal effect.

SMILES | SNCA expr inh | FLuc inh | NIH3T3 tox | NPR1 antag | HEK293 viab | HEK cytotox
O=c1ncn(Cc2ccccc2)c2ccc(-c3ccc(F)cc3F)nc12 | 57.9%[87.6 µM] | i | 89.1µM* | -2.0%[70.6 µM] | 7.9%[87.6 µM] | -12.6%[172 µM]
O=C(C[C@@H]1CCNC[C@@H]1Cc1cc(COc2ccccc2)on1)NCc1cccnc1 | 13.1%[87.6 µM] | i | -16.1%[174 µM] | -4.9%[70.6 µM] | 5.6%[87.6 µM] | -14.6%[172 µM]
COc1ccc(-c2noc(Nc3cc(C)ccc3OC)n2)cc1 | 159.0% | 17.8µM* | ? | -5.8% | -18.1% | ?
CN1C(=O)c2cccn2CC1C(=O)NCc1cccs1 (stereo unspecified) | ? | i | -14.9% | -8.1% | -4.3% | -13.1%
Cc1cc(NC(=O)Cn2c(-c3cccc(Cl)c3)nc(C)c(CCO)c2=O)no1 | 22.7% | i | ? | -0.7% | -15.8% | ?
CN1CCN(C(=O)c2cc(COc3ccc(F)cc3F)on2)CC1c1ccccc1 (stereo unspecified) | 56.6% | i | ? | -20.5% | 6.5% | 20µM*
CC1(NC(=O)C2CC2)CN(Cc2nc(-c3ccc(Oc4ccccc4)cc3)cs2)C1 | ? | ? | ? | 8.91µM* | -23.0%[87.6 µM] | 35.5µM*
COc1ccc(C(=O)N2CCc3cn(C)c4cccc(c34)C2)c(C)c1 | -27.7% | i | ? | 2.7% | 1.3% | 22.4µM*
CN1C(=O)CS(=O)(=O)C12CCN(C(=O)c1ccco1)CC2 | ? | i | i | 0.5% | 2.5% | 3.8%
Cc1csc(CN(C)C(=O)CC(c2ccccc2)c2ccc3c(c2)OCO3)n1 (stereo unspecified) | 188.9% | 31.6µM* | -23.0% | -30.5% | 5.5% | 44.7µM*
Cc1noc(C)c1-c1cc2c(cc(-c3ccccc3)n2C)c(N2CCOCC2)n1 | -14.3%[87.6 µM] | i | 31.6µM* | -0.3%[70.6 µM] | -15.1%[87.6 µM] | 56.2µM*
O=C(NCC1CCCCC1)C1CCc2nc(N3CCN(C(=O)C4CCC4)CC3)sc2C1 (stereo unspecified) | ? | i | -10.8% | 7.6% | -2.0% | -38.4%
Cc1noc(C)c1S(=O)(=O)N1CCCC(Cc2nncn2C(C)C)C1 (stereo unspecified) | 20.6% | i | -4.1% | 2.2% | 4.0% | i
COc1ccc(F)cc1-c1ccc(CN2CCCCC2C(=O)NCc2cccnc2)cc1 (stereo unspecified) | / | / | ? | / | / | 50.1µM*
Cc1nn(-c2ccccc2)c2c1C(C1CC1)N(CC1CN(C(=O)N(C)C)C1)C2=O (stereo unspecified) | / | / | ? | / | / | 44.7µM*
Cc1cccc(OCC(=O)c2ccc3c(c2)N(C(C)C(=O)Nc2ccccc2)C(=O)CO3)c1C (stereo unspecified) | 8.0% | i | ? | 4.2% | -3.0% | ?
O=C(C1CCCN1C(=O)Nc1ccc(Cl)cc1)N1CCC(N2Cc3cccn3C2=O)CC1 (stereo unspecified) | -9.7% | / | 28.2µM* | / | -15.8% | ?
CC(C)CNC(=O)N1CCc2nc(-c3ccccc3)[nH]c2C1 | 46.7% | / | -28.5% | / | 3.5% | -21.5%
FC(F)(F)c1ccc(-c2noc([C@@H]3Cc4nc[nH]c4CN3Cc3cc4ccccc4o3)n2)cc1 | -29.6% | ? | ? | ? | -8.9% | ?
Cn1cc(-c2cnc(Nc3ccncc3)c3c2CCO3)cn1 | 8.5%[87.6 µM] | i | 89.1µM* | 1.6%[70.6 µM] | 2.3%[87.6 µM] | ?
COc1ccc(Cn2c(=O)[nH]c3cccnc32)cc1 | 3.3%[87.6 µM] | i | -13.3%[138 µM] | 1.1%[70.6 µM] | 5.6%[87.6 µM] | -19.1%[172 µM]
O=[S+]1([O-])NC2(CCN(Cc3ccc(C(F)(F)F)cc3)C2)CNc2ccccc21 (stereo unspecified) | -15.9% | i | ? | ? | -11.9% | 44.7µM*
Cc1ccc(C(=O)N[C@H]2CO[C@H]3[C@@H]2OC[C@@H]3Nc2nccc(-c3ccc4c(c3)OCO4)n2)cc1 | -0.8% | i | ? | 1.9% | -7.6% | ?
CCN1c2cc(C(=O)Nc3ccc(C(N)=O)cc3)ccc2C(=O)N2CCCCCC21 (stereo unspecified) | 22.5% | i | ? | -2.1% | 24.7%[12.5 µM] | ?
N#Cc1cccc(CN2Cc3[nH]cnc3C[C@H]2c2nc(-c3ccc(OC(F)(F)F)cc3)no2)c1 | ? | ? | ? | -26.7% | -18.2% | ?
SMILES | SNCA expr inh | FLuc inh | NIH3T3 tox | NPR1 antag | HEK293 viab | HEK cytotox
CCNC(=O)CCc1c(C)nn(-c2cccc(C)c2)c1Oc1ccc(F)cc1F | -11.8% | i | ? | -17.1% | -9.6% | ?
O=C1N(CCCCOc2ccccc2)c2ccccc2NC12CCNCC2 | ? | i | ? | -16.9% | ? | 20µM*
Cc1cc(C)cc(N2CCN(c3cc(C4CC(O)C4)nc(C)n3)CC2=O)c1 (stereo unspecified) | -4.2% | i | -1.7% | 4.9% | -9.5% | -12.3%
COc1cccc(-c2ccc(CN3CCCC3C(=O)NCC(F)F)cc2)c1 (stereo unspecified) | 1.5% | / | ? | / | 1.5% | ?
COc1ccc(-c2onc(C)c2C(=O)NC2CCCc3ccccc32)cc1 (stereo unspecified) | 13.9% | 28.2µM* | ? | -5.1% | -4.5% | ?
COc1ccccc1C(=O)N1CCC(O)(c2ccccc2)[C@H](N(C)C)C1 (stereo partly specified) | 2.1% | i | i | -0.4% | 7.4% | 10.4%
COc1ccccc1CNC[C@@H]1C=C(C)[C@H](Cc2nc3c(C)cccc3[nH]2)C[C@H]1C(C)C | ? | i | 25.1µM* | ? | 35.5µM* | ?
O=C(Nc1cccc(-c2nnc3n2CCCC3)c1)c1ccccc1 | 15.6% | i | -25.1% | -1.9% | 0.7% | -4.0%
COCC(=O)Nc1ccc(-c2noc([C@@H]3CCCN3Cc3cc4ccccc4o3)n2)cn1 | -6.7%[87.6 µM] | i | ? | -3.3%[70.6 µM] | -5.1%[87.6 µM] | 70.8µM*
CC(=O)N1CCc2cc(S(=O)(=O)CCC(=O)N3CCCC(Cc4nncn4CC4CC4)C3)ccc21 (stereo unspecified) | -8.2% | i | -3.9% | 1.9% | 2.3% | -23.0%
CC(C)=CCC1(CO)CCCN(Cc2[nH]c3ccc(F)cc3c2C)C1 (stereo unspecified) | -21.4% | i | 22.4µM* | -20.0% | ? | 20µM*
CCOC(=O)C1=C(C)N=C2SC=C(CC(=O)Nc3cccc(OC)c3)N2C1c1cccc(OC)c1 (stereo unspecified) | ? | i | ? | -23.6% | -5.7% | ?
Cc1noc(-c2ccc3c(c2)OCO3)c1C(=O)NC(C)CCc1ccccc1 (stereo unspecified) | -0.5% | i | ? | -15.0% | -1.4% | 44.7µM*
Cc1nn(C)c2nc(N3C[C@@H]4CCN(C)[C@@H]4C3)sc12 | -11.0% | i | -4.0% | 6.3% | 8.4% | -26.0%
CC(C)Oc1ccc(C(=O)N2Cc3cnn(Cc4ccc(F)cc4)c3C2)cc1 | -9.4% | i | ? | ? | 2.0% | ?
Cc1ccc(C)c(S(=O)(=O)N2c3ccccc3CC2c2nc(C(C)C)no2)c1 (stereo unspecified) | -23.1% | / | ? | / | ? | 14.1µM*
COc1ccccc1CC(=O)N1CCCc2ncc(C(=O)Nc3cccc(Cl)c3)cc21 | -7.0%[87.6 µM] | i | ? | ? | ? | 56.2µM*
